High-throughput results: PubChem BioAssay, several laboratories
OPRM1-OPRD1 ag: OPRM1-OPRD1 heterodimerization agonism. P35372+P41143. cells, luminescence. activation, % at 9.3 µM. 340,000 tested, 0.3% active;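 note: 0% = vehicle-treated cells and 100% = reference agonist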
PvdQ inh: blocks Pseudomonas aeruginosa PvdQ acylase activity; inhibition, % at 10 µM; purified PvdQ acylase, fluorescence plate reader; 340,000 tested, 0.063% active; in the data active = inhibition above about 30%, passing the limit was not always enough;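 note: 0% = vehicle neutral wells and 100% = reference inhibitor wells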
MOR-DOR inv ag: inverse agonists of human mu-delta opioid receptor heterodimerization; P35372+P41143; cell-based MOR-DOR heterodimer luminescence, inverse agonism; inhibition, % at 9.3 µM; 340,000 tested, 0.21% active; AID 504357; in the data active = inhibition above about 22%, passing the limit was not always enough;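 note: 0% = cells with DMSO and 100% = wells without cells with DMSO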
HTR5A inv ag: inverse agonist of human HTR5A in OPRM1-OPRD1 counter-screen | P47898 | HTR5A cell line, luminescence, inverse agonism | inhibition, % at 9.3 µM | 340,000 tested, 0.083% active | AID 504634; in the data active = inhibition mostly above about 23%, no sharp cut-off; inactive = mostly below about 18%;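 note: 0% = cells with DMSO and 100% = no-cell wells with DMSO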
Target sequence (P47898 whole entry, looked up): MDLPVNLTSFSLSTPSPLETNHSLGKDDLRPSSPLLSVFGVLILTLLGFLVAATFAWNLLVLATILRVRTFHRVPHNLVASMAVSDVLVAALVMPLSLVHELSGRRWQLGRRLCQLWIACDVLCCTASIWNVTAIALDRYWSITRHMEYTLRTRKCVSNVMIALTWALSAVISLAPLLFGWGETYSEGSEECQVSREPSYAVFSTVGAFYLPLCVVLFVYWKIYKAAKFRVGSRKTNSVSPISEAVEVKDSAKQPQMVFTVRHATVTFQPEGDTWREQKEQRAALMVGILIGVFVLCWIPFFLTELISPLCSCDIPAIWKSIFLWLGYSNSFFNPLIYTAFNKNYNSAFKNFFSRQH
HTR5A ag ctr: counter-screen for OPRM1-OPRD1 agonists: human HTR5A agonism. HTR5A agonist assay, luminescence, cell-based. activation, % at 9.3 µM. 340,000 tested, 0.61% active; in the data active = activation mostly above about 9.5%, no sharp cut-off; inactive = mostly below about 7.6%;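 note: 0% = cells with vehicle only and 100% = reference agonist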
Yeast superoxide: yeast age-related superoxide inhibition as caloric restriction mimetic; S. cerevisiae aged cells, superoxide DHE fluorescence; hits give low values; AID 2690; superoxide response (% of plate mean), % at 10 µM; 330,000 tested, 0.18% active;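 active = superoxide response under a set limit, about three screen SD below normal, cut at about 65% in these data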;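 note: yeast aged for seven days with compound at 30 °C before DHE staining; 100% = average MFI of all compound-treated wells on the plate with controls excluded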
OPRM1-D1 ag cf: confirmation of human OPRM1-OPRD1 heterodimerization agonists; 830 tested, 45% active; shares compounds with OPRM1-OPRD1 ag; cells, MOR-DOR heterodimerization, luminescence complementation; AID 504904; activation, % at 9.3 µM;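 note: 0% = vehicle-treated cells and 100% = reference agonist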
HTR5A ag ctr2: counter-screen for OPRM1-OPRD1 agonists: human HTR5A agonism; shares compounds with OPRM1-OPRD1 ag; HTR5A agonist counterscreen, cell luminescence; activation, % at 9.3 µM; 830 tested, 8% active; AID 504905; in the data active = activation above about 17%;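 note: 0% = vehicle-treated cells and 100% = reference agonist response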
Starred values were filed as active, the others as inactive; i = inactive; . = no result given. Rows were chosen to be rich in hits. Some 1.3% of all compounds tested hit in one or more screens of this group. Cut-off read from the data, not from the text of the source, unless noted: active = activation above about 18%; inactive = the rest.

SMILES	OPRM1-OPRD1 ag	PvdQ inh	MOR-DOR inv ag	HTR5A inv ag	HTR5A ag ctr	Yeast superoxide	OPRM1-D1 ag cf	HTR5A ag ctr2
CC1CCC(C(C)C)C(OC(=O)COC(=O)c2cc(O)ccc2N)C1 (stereo unspecified)	24*	-9	-134	-44	7	83	0	-10
NC(=O)c1cccc(CS(=O)(=O)c2ccc(Cl)cc2)c1	0	-13	2	16	-5	108	.	.
COC(=O)c1c(NC(=O)C2COc3ccccc3O2)sc2c1CCN(C(C)=O)C2 (stereo unspecified)	0	-5	2	-2	1	96	.	.
O=C(COc1ncnc2ccc(Br)cc12)NC1CCCC1	-1	13	3	-10	4	117	.	.
O=C(CCSCCC(=O)Nc1c(F)c(F)c(F)c(F)c1F)Nc1c(F)c(F)c(F)c(F)c1F	-2	6	11	-10	2	112	.	.
S=c1nc2ccccc2c2nc(-c3ccccc3Cl)[nH]n12	-3	-15	15	1	0	83	.	.
O=C(NCc1ccccc1)C1CCC(CNS(=O)(=O)c2cccs2)CC1 (stereo unspecified)	-1	6	3	-8	-6	102	.	.
O=C(COC(=O)/C=C/c1cccc(Br)c1)Nc1cccc(S(=O)(=O)NC2=NCCC2)c1	-3	-16	11	-3	-1	96	.	.
COC(=O)c1ccc(CN2CCC(n3nccc3NC(=O)C3CCCC3)CC2)cc1	-2	-16	10	0	0	78	.	.
O=C(N/N=C/c1ccccn1)c1ccc(NC(=O)c2ccccc2Cl)cc1	1	-5	-6	7	-3	108	.	.
Cc1cc(F)ccc1S(=O)(=O)N1CCCOC1CNC(=O)C(=O)NCc1cccnc1 (stereo unspecified)	-1	-9	2	10	-4	103	.	.
Cc1ccc(C)c(N2CCN(C(=O)Nc3ccc4c(c3)N(C)C(=O)CS4)CC2)c1	3	-12	-20	0	0	119	.	.
CC(=O)c1ccc(N2CCN(C(=O)c3nn(C)c4c3CS(=O)(=O)c3ccccc3-4)CC2)cc1	0	-12	0	10	3	100	.	.
O=C(Cn1c(-c2ccccc2)c[n+]2ccsc12)c1ccc(Br)cc1	171*	-13	i	-12	4	99	3	-1
COc1cc(Br)cc(/C=N/NC(=O)Cc2ccc(C(F)(F)F)cc2[N+](=O)[O-])c1O	18*	0	-96	-36	4	103	42*	2
COc1ccc(-c2nc(CN3CCC(C(=O)NC4CCCc5ccccc54)CC3)c(C)o2)cc1OC (stereo unspecified)	199*	-3	i	5	2	.	38*	5
CC(C)(C)c1cc(C(=O)NNC(=O)Nc2cccc(Cl)c2)n(Cc2ccccc2)n1	25*	-4	-129	-19	4	108	1	2
O=C(CSc1nnc(-c2cccnc2)o1)Nc1nccs1	-1	-15	7	-10	-2	115	.	.
CC(=O)Nc1ccc(CN2CCCC(CO)(Cc3ccccc3C)C2)cc1 (stereo unspecified)	49*	-14	-225	-1	0	99	13	-1
CN1CCN(CC(=O)N2CCn3c4c(c5cc(C6CCCCC6)ccc53)CCCC42)CC1 (stereo unspecified)	6	-16	-32	-18	7	105	.	.
CCC(=O)NC(C)C(c1cccs1)N1CCN(c2ccccc2)CC1 (stereo unspecified)	31*	0	-177	16	-4	93	0	2
Cc1cc(C)cc(Nc2nc(-c3ccc(S(=O)(=O)N4CCCC4)cc3)cs2)c1	-1	0	6	7	-2	90	.	.
CC(=O)NC(CC(=O)NCC(c1ccco1)N(C)C)c1ccccc1 (stereo unspecified)	195*	4	i	-43	4	92	226*	-1
CC(C)(C)c1csc(N/N=C/c2ccc(O)cc2)n1	18*	-18	-84	4	-1	100	49*	1
COc1cc2c(cc1OC)CN(C(=O)Nc1ccccc1)CC2	60*	-12	-302	-25	5	103	2	2
SMILES	OPRM1-OPRD1 ag	PvdQ inh	MOR-DOR inv ag	HTR5A inv ag	HTR5A ag ctr	Yeast superoxide	OPRM1-D1 ag cf	HTR5A ag ctr2
COc1ccc(N(C(=O)CNC(=O)c2cccs2)C(C(=O)NCC2CCCO2)c2ccccc2)c(OC)c1 (stereo unspecified)	3	-10	-22	1	-8	105	.	.
O=c1[nH]c2cc([N+](=O)[O-])ccc2c2ccccc12	5	0	-27	-8	2	.	.	.
Cn1c(=N)n(CC(=O)c2ccc(Br)cc2)c2ccccc21	34*	1	-180	22	0	92	25*	0
CN(C)C(CNC(=O)c1ccc2ccccc2n1)c1ccccc1 (stereo unspecified)	58*	3	-437	-8	3	105	-2	0
CC(C)c1ccc(S(=O)(=O)Nc2ccc(SC(F)F)cc2)cc1	18*	-16	-114	-7	2	98	0	-4
CN1CCC(CC(C(=O)N2CCCC2)(c2ccccc2)c2ccccc2)C1 (stereo unspecified)	63*	-23	-307	1	0	.	4	-1
CC(=O)Nc1ccc(Nc2cc(C)c3ccccc3n2)cc1	-1	-11	4	6	-2	100	.	.
COc1ccc(/C=N/n2c(-c3ccco3)nc3ccccc3c2=O)cc1	41*	-7	-240	-23	1	96	-5	-4
CN1CCN(c2ccc(NC(=O)c3ccc(-c4cccc([N+](=O)[O-])c4)o3)cc2)CC1	100*	-15	i	9	-4	106	93*	5
CCn1c(SCC(=O)NCC(=O)Nc2ccc(F)cc2)nnc1-c1cccs1	2	6	-9	-9	-1	104	.	.
Nc1ncn(CC(=O)c2ccccc2)n1	-2	4	11	-12	5	106	.	.
